Composite z-score and z-score data for 13 compounds are collected here from PubChem BioAssay.

Test [1] has as its system PRMT1 (protein arginine N-methyltransferase 1). The test can be described thus: small molecules binding arginine methyltransferase PRMT1 – biochemical, small-molecule microarray, 635 nm fluorescence, primary screen (AID 1088).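 Further: binding of Prmt1 protein to compounds spotted on small-molecule microarray slides.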 Conditions: higher = more signal.
Test [2] is described as follows: growth effects on S. cerevisiae YJM789 – YJM789 clinical isolate, OD600, 24 h, basal, primary screen (AID 1089).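 Further: growth of clinical yeast isolate S. cerevisiae YJM 789 seeded 1000 cells per well; test concentration not given here.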 The note with it: higher = more signal, called active from +8 up or from −8 down.
The nature of test [3]: S. pombe growth modifiers, basal conditions – strain 972, OD600, 24 h, no modulator, primary screen (AID 1090).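 Further: basal condition with compound alone and no growth modifier present; test concentration not given here.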 Conditions: S. pombe 972 growth, higher = more signal, called active from +8 up or from −8 down.
Test [4] is described as follows: budding yeast growth modifiers under rapamycin – strain BY4716, OD600, 96 h, primary screen (AID 1091). Further: test concentration not given here. The note with it: S. cerevisiae BY4716 + rapamycin, higher = more signal, called active from +8 up or from −8 down.
Test [5] deals with Torsin-1A-interacting protein 2 (Homo sapiens) (UniProt Q8NFQ8). The test can be described thus: small molecules binding lysate-expressed LULL1 – cell lysate, human LULL1 lysate, 635/667 nm fluorescence, primary screen (AID 1092).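 Further: probe is lysate of COS7 cells overexpressing human LULL1; score merges per-feature 667 nm fluorescence with signal-to-noise.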 Conditions: small-molecule microarray, hLULL1 lysate binding, 635 nm fluorescence; higher = more signal.
Test [6] can be described thus: optical density change of DRC41 E. coli – strain DRC41, OD650, 24 h, E. coli filamentation project, primary screen (AID 1093).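 Further: MC1000 strain lacking acrAB efflux and sulA so SOS filamentation is blocked; test concentration not given here.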 The note with it: E. coli DRC41 growth, higher = more signal, called active from +8 up or from −8 down.
The nature of test [7]: probe aLefty2 binding to arrayed compounds – biochemical, biotinylated probe, 635/667 nm fluorescence, primary screen (AID 1094).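 Further: score merges spot fluorescence near 667 nm with spot signal-to-noise ratio.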 Conditions: small-molecule microarray, higher = more signal.
Test [8] concerns Noggin (protein binding on small-molecule microarray). Description: small molecules binding Noggin protein – biochemical, 635/667 nm fluorescence, primary screen (AID 1095).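 Further: score merges 667 nm feature fluorescence with signal to noise over triplicate slides.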 Conditions: 635 nm fluorescence, higher = more signal.
Test [9] deals with Neurogenic locus notch homolog protein 3 (Homo sapiens) (UniProt Q9UM47). The test can be described thus: small molecules binding NOTCH3 protein – biochemical, 635/667 nm fluorescence, primary screen (AID 1096). The note with it: small-molecule microarray, 635 nm fluorescence, higher = more signal.
Test [10] in a line: probe aEGFR binding to arrayed compounds – biochemical, biotinylated probe, 635/667 nm fluorescence, primary screen (AID 1097).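 Further: probe is a biotinylated anti-EGFR antibody binding compounds printed on slides; score combines fluorescence near 667 nm and signal to noise of each spot.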 Conditions: small-molecule microarray, higher = more signal.

Structures are written as SMILES. Activity calls are given as the source filed them.

Neurogenic locus notch homolog protein 3 (Homo sapiens), sequence (Q9UM47 whole entry, looked up): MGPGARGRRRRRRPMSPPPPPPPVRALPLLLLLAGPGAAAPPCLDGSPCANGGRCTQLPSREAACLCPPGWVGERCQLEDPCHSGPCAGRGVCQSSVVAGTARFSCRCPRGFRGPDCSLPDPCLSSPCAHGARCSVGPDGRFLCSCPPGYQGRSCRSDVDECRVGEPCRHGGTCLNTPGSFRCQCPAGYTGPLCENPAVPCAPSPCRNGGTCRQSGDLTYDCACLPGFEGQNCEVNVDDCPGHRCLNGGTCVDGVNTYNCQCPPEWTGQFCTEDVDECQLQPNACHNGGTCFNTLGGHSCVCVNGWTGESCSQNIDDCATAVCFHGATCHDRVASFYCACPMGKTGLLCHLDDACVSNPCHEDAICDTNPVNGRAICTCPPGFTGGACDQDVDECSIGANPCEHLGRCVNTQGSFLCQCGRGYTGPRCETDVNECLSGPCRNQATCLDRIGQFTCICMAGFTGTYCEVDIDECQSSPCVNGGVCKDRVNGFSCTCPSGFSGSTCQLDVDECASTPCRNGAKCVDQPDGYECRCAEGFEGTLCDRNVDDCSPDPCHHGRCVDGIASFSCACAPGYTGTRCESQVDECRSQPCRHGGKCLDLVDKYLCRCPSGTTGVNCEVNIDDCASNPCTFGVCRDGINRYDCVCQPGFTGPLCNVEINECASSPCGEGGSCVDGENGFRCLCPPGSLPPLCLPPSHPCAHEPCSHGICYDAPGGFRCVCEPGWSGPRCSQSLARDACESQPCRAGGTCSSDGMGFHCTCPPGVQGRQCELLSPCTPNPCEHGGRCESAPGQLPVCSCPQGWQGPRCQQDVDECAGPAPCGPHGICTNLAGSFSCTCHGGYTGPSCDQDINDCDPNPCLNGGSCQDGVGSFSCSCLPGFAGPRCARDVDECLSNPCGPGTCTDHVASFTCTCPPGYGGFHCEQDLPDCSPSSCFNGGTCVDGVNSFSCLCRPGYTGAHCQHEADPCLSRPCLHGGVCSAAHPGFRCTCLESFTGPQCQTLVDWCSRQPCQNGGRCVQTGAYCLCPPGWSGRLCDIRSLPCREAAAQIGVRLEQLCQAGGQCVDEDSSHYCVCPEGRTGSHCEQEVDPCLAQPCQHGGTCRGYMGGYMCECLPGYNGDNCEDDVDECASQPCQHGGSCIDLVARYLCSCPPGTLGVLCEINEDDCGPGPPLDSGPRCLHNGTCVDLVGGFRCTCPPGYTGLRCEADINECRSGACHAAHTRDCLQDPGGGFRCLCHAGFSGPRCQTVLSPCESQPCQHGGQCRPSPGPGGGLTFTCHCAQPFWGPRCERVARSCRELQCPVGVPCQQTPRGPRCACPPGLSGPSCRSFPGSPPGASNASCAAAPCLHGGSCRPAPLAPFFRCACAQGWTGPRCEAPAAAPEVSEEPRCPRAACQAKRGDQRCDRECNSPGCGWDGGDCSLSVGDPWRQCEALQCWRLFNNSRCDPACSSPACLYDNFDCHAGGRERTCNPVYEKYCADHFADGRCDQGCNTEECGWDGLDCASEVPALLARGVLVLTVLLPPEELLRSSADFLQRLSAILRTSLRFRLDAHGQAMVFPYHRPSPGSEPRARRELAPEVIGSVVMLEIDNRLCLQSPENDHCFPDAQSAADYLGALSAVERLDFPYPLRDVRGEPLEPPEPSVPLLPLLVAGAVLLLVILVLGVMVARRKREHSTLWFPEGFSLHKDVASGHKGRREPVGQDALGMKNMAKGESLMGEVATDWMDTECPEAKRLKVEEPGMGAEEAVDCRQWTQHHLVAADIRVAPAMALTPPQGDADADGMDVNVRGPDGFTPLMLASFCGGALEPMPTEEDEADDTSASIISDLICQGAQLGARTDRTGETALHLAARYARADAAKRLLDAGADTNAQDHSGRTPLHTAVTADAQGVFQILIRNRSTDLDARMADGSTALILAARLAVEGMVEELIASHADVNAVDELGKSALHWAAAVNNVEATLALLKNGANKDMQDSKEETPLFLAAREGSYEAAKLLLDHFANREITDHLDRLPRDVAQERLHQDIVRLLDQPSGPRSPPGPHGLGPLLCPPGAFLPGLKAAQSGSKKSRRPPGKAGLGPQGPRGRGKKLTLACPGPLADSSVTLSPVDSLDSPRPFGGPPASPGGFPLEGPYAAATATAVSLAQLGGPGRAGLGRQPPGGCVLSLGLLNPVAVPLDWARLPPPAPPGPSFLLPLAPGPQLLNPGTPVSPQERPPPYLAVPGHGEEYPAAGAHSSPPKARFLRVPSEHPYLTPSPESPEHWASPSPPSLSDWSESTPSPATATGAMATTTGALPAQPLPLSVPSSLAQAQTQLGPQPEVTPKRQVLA
Torsin-1A-interacting protein 2 (Homo sapiens), sequence (Q8NFQ8 whole entry, looked up): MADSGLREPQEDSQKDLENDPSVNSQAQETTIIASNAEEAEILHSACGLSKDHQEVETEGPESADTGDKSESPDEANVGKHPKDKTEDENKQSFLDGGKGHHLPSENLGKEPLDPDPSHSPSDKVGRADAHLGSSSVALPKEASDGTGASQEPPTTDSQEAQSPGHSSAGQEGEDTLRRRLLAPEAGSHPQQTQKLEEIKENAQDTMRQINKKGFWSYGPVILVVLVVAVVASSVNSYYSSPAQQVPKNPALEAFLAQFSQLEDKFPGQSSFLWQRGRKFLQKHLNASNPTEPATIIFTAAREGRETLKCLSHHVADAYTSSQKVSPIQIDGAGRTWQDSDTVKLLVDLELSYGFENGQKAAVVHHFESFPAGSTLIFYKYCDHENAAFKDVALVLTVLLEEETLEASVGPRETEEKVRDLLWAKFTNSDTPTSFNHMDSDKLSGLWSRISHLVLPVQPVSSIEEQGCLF

With `C=C[C@@H](O)[C@H]1CC(c2ccccc2)=NO1`, the composite z-score in test [1] was -0.425; in test [5] it was -0.141; in test [7] it was -0.0339; in test [8], -0.174; in test [9] it was -0.872; in test [10] it was -0.0844. The z-score in test [2] is -0.347 (inactive); in test [3], -0.954 (inactive); in [4], -0.657 (inactive); in test [6] it was 1.13 (inactive).

Take `COCCOC(=O)N1C(=O)[C@@]2(c3cc(C#CC4(O)CCCCCC4)ccc31)[C@H](C(=O)NC[C@H](O)c1ccccc1)[C@H]1C(=O)O[C@H](c3ccccc3)[C@H](c3ccccc3)N1[C@@H]2c1ccc(OCCO)cc1`: the composite z-score in test [1] was 1.55; in test [5], 2.33; in test [7] it was -0.121; in [8], 1.78; in test [9], 1.15; in [10] it was -0.0978. For the same compound, the z-score in test [2] was 1.94 (inactive); in [3] it was 0.814 (inactive); in [4], 5.65 (inactive); in test [6] it was 1.35 (inactive).

In the case of `CC(C)C[C@H]1NC(=O)[C@H](C)NC(=O)[C@@]23C(=O)N[C@@H](Cc4ccccc4)C2[C@H](C)[C@@]2(C)O[C@H]2C3/C=C/C/C=C\CNC1=O` (stereo not given in full), the composite z-score in [1] is 0.653; in [5] it was 2.44; in [7] it was -0.27; in test [8], -0.344; in test [9] it was 0.0715; in test [10] it was -0.158. For the same compound, the z-score in test [2] is -1.14 (inactive); in test [3], -1.25 (inactive); in test [4], -1.07 (inactive); in test [6] it was -0.847 (inactive).

In the case of `CCCC[C@H]1OB(O)C[C@H]2C1=C(COc1ccccc1)Cn1c(=O)n(-c3ccccc3)c(=O)n12`, the composite z-score in [1] is 0.905; in test [5], 2.24; in test [7] it was -0.116; in test [8] it was 0.836; in test [9] it was 0.733; in [10], -0.0947. Besides, the z-score in test [2] was 0.54 (inactive); in test [3], -4.94 (inactive); in test [4], 0.59 (inactive); in [6], -0.298 (inactive).

Turning to `CCCC=C(CCC)[C@@H](NC(=O)Cc1ccccc1)c1ccc(C(=O)OC)cc1`, the composite z-score in test [1] is 0.658; in test [5], 1.54; in test [7], 1.1; in test [8], 0.234; in [9] it was 0.505; in test [10], 0.577. In addition, the z-score in test [2] is 0.761 (inactive); in test [3] it was 0.847 (inactive); in [4], 0.762 (inactive); in test [6] it was -0.556 (inactive).

For the compound `CO[C@H]1O[C@H](CO)[C@@H](OC(=O)c2ccc(Br)cc2)[C@@H]2OC(=O)[C@H](Cc3cccc(Br)c3)C/C=C/C[C@@H](Cc3cccc(Br)c3)C(=O)O[C@@H]12`, the composite z-score in test [1] came out at 1.47; in [5] it was 1.08; in [7], 0.0717; in test [8] it was 0.553; in test [9] it was 1.04; in test [10], 0.158. Also, the z-score in test [2] was -0.73 (inactive); in test [3], 0.16 (inactive); in [4], -0.0347 (inactive); in test [6], -0.972 (inactive).

`COC(=O)[C@@]1(Cc2ccccc2)[C@H]2c3cc(C(=O)N(C)C)n(Cc4ccc(O)c(OC)c4)c3C[C@H]2CN1C(=O)c1ccccc1`: the composite z-score was 1.18 in test [1]; 2.74 in test [5]; -0.0203 in test [7]; -0.372 in test [8]; 0.895 in test [9]; 0.38 in test [10]. In addition, the z-score in [2] was 0.473 (inactive); in [3] it was -0.455 (inactive); in test [4] it was 0.836 (inactive); in test [6], 0.195 (inactive).

Turning to `Cc1cc(C)c(C(O)C2C=CC3C(=O)N(c4ccccc4)C(=O)C3N2Nc2ccccc2)c(C)c1` (stereo not given), the composite z-score in test [1] stood at 1.56; in test [5], 3.47; in test [7] it was 0.506; in test [8], 0.0982; in test [9] it was 1.05; in [10] it was 0.178. Also, the z-score in test [2] is 0.839 (inactive); in [3], 0.483 (inactive); in test [4], 0.0441 (inactive); in [6], -1.02 (inactive).

Consider `NC(=O)[C@H]1[C@@H]2C(=O)O[C@@H](c3ccccc3)[C@@H](c3ccccc3)N2[C@@H](c2ccc(O)cc2)[C@]12C(=O)Nc1ccc(C#CC3(O)CCCCCC3)cc12`, for which the composite z-score in test [1] is 1.53; in [5], 3.22; in test [7] it was 0.0441; in test [8], 1.2; in test [9], 1.03; in test [10] it was 0.0955. Also, the z-score in test [2] was 0.46 (inactive); in [3], -1.09 (inactive); in test [4], 1.33 (inactive); in test [6] it was 0.568 (inactive).

For the compound `Cc1ccc(-c2cccc(=O)o2)cc1`, the composite z-score in test [1] is -0.0072; in test [5] it was -0.606; in [7] it was -0.183; in test [8], -0.175; in test [9], -0.312; in test [10], -0.105. Besides, the z-score is -1.91 (inactive) in test [2], -1.56 (inactive) in [3], 1 (inactive) in test [4] and 0.0307 (inactive) in test [6].

Take `COc1cc(NN2C(C(O)c3ccc(I)cc3)C=CC3C(=O)N(C)C(=O)C32)cc(OC)c1OC` (stereo not given): the composite z-score in [1] is 0.0146; in test [5], 2.75; in test [7], 0.0283; in test [8], -0.131; in test [9], -0.325; in [10], 0.113. Besides, the z-score in test [2] is 0.896 (inactive); in test [3], 0.605 (inactive); in test [4], 0.0514 (inactive); in test [6], 0.202 (inactive).

Regarding `COc1ccc([Si](C)(C)[C@@H]2[C@@H](CC(=O)N3Cc4ccccc4C[C@H]3CO)O[C@]3(C(=O)N(Cc4cccc(N5CCCCC5=O)c4)c4ccccc43)[C@H]2C)cc1`, the composite z-score in [1] was 1.55; in test [5], 1.79; in [7], -0.0878; in test [8], 1.41; in test [9], 1.07; in [10] it was -0.0356. For the same compound, the z-score in test [2] is 0.318 (inactive); in test [3] it was 1.41 (inactive); in test [4], 2.4 (inactive); in test [6], 0.73 (inactive).

With `[N-]=[N+]=Nc1ccccc1[C@H]1OC(c2ccc(OCCCO)cc2)=N[C@@]1(Cc1ccccc1)C(=O)NCc1ccccc1`, the composite z-score in test [1] was 1.57; in test [5], 2.79; in [7], -0.0192; in [8], 0.641; in test [9], 1.04; in [10] it was -0.0066. Besides, the z-score is -2.78 (inactive) in [2], -2.1 (inactive) in test [3], 1.12 (inactive) in test [4] and 1.81 (inactive) in test [6].
